# Data as given in PubChem BioAssay (NCI).
# This is part of a sample that, as a whole, favours compounds with a hit. Of some 79,000 tested, about 15% had one in any assay. Unmarked numbers belong to inactive results. The source made the active and inactive calls. No stated cut-off is given here; in the data, active means growth inhibition above about 70%; inactive means the rest.
# Columns and labels:
# [1] = NCI Yeast Anticancer Drug Screen. Data for the rad50 strain (AID 155);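 further: 0% = growth of vehicle-only cultures of the same strain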; conditions: S. cerevisiae rad50 strain growth inhibition; at 50.0 µM; hits give high values
# Summary of the method: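 Yeast carrying a defined DNA repair defect were exposed to test compounds, and growth was compared with vehicle-treated controls to give percent inhibition.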
# [2] = NCI Yeast Anticancer Drug Screen. Data for the mec2-1 strain (AID 157); conditions: S. cerevisiae mec2-1 strain, at 50.0 µM, hits give high values
# Summary of the method: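 Readout is yeast growth inhibition, normalised to vehicle-treated controls, in the mec2-1 strain exposed to compound.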
# [3] = NCI Yeast Anticancer Drug Screen. Data for the cln2 rad14 strain (AID 165);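 further: 0% = growth equal to vehicle treated cultures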; conditions: S. cerevisiae cln2 rad14 strain, at 50.0 µM, hits give high values
# Summary of the method: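 Relative to vehicle controls, growth inhibition of compound-treated cln2 rad14 yeast was recorded.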
# [4] = NCI Yeast Anticancer Drug Screen. Data for the bub3 strain (AID 167); conditions: S. cerevisiae bub3 mutant strain, at 50.0 µM, hits give high values
# Summary of the method: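 Compounds were applied to a genetically altered yeast strain carrying a cell-cycle control defect. Growth inhibition was scored against vehicle-treated controls.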
# [5] = NCI Yeast Anticancer Drug Screen. Data for the sgs1 mgt1 strain (AID 161);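 further: 0% = growth of cultures given vehicle only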; conditions: S. cerevisiae sgs1 mgt1 strain, at 50.0 µM, hits give high values
# Summary of the method: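 Yeast cells carrying a defined DNA-repair defect were exposed to test compounds. Growth inhibition was measured relative to vehicle-treated controls.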
# [6] = NCI Yeast Anticancer Drug Screen. Data for the mlh1 rad18 strain (AID 175); conditions: S. cerevisiae mlh1 rad18 strain growth inhibition; at 50.0 µM; hits give high values
# Summary of the method: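 Test agents were incubated with a yeast strain of defined genotype (DNA damage repair defect). Inhibition of growth was derived by comparison with vehicle-exposed cultures.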
SMILES,growth inhibition [1] [%],growth inhibition [2] [%],growth inhibition [3],growth inhibition [4] [%],growth inhibition [5],growth inhibition [6] [%]
Cc1ccc[n+](CCC(N)=O)c1,-18.4,-41.4,1.2%,-16.1,–,–
Nc1ccccc1SC1CC(=O)N(c2ccc(Cl)c(Cl)c2)C1=O (configuration not stated),-2.05,-21.6,–,1.15,4.7%,-5.4
CC(=O)c1cccs1,-9.65,-0.05,–,-3.35,15.1%,6.7
O=S(=O)(c1ccc(NC(=S)NCc2cccnc2)cc1)N1CCCCC1,21.9,11.9,–,36.4,23.9%,22.2
O=c1cc(Cl)nc2ccccn12,18.6,-1.1,-52.3%,–,-11%,4.5
COc1cc(C(=O)O)c(O)c(C(C)(C)C)c1,19.4,4.25,–,5.4,17.9%,8.5
Cc1ccc(OC(=O)c2ccccc2)cc1,9.3,-9.65,–,-8.6,-18.6%,-14.6
CC(=O)N(C)N=Nc1ccc(C)cc1,3.7,-23.6,–,0.1,-13.6%,-4.05
O=C1C=Cc2ccccc2/C1=C/c1[nH]c(=O)[nH]c1O,-21.1,-1.35,–,-3,-9.7%,-5.3
C/C(=N\Nc1ccc([N+](=O)[O-])cc1[N+](=O)[O-])c1ccc(Br)cc1,-8.7,-2.2,–,8.7,2.35%,3.05
CCOC(=O)CNC,3.55,-3.25,–,10.3,-12.7%,-10.9
OC(CBr)CCBr (configuration not stated),-28.7,-31.1,–,-32.1,-39.6%,-32
COC(=O)c1cccc([N+](=O)[O-])c1,-11.3,-5.7,–,-0.4,-4.7%,-9.9
O=C(NC(=S)N1CC=CCC1)c1ccccc1,–,–,–,–,26.4%,–
O=C1NCC2CCCC1C2 (configuration not stated),–,–,–,–,-9.3%,–
O=S(=O)(O)c1cccc2cccnc12,4.3,–,-14.6%,10.4,7%,-0.5
O=[N+]([O-])c1ccc(-c2nc(N(CCO)CCO)c3ccccc3n2)o1,41.8,–,72.5% (active),25.1,88.8% (active),66.8
CCCCCCCCCCCCSC1=C(Cl)C(=O)C(OC)=C(OC)C1=O,23.3,–,4.75%,–,1.5%,38
CSCCC(NC(=O)C(Cl)Cl)C(=O)O (configuration not stated),-31.6,–,-49%,17,-4.1%,3.4
Cc1cccc(C)c1NC(=S)/N=C\c1c(O)[nH]c(=O)[nH]c1=O,-67,–,-24.3%,-46.1,-32.3%,-57.2
C=COC(=O)CCOCC(CC)CCCC (configuration not stated),-6.1,–,-6.2%,–,8.95%,-6.55
Cc1cccc2ccccc12,-9.65,–,24.4%,-3.6,10.5%,13.8
CCOC(=O)c1cc(Cl)c(O)c(Cl)c1,4.5,–,11.7%,3.25,1.4%,13.9
CCOP(=O)(NC(c1ccccc1)c1ccccc1)OCC,21.9,–,5.55%,25.1,30.6%,28.8
CCOC(=O)c1c[nH][nH]c1=O,-9.05,–,-18.2%,7.85,-3.55%,5.8
CC(C)C(C)(C)C(=O)C(C)(C)C(C)(C)C,-12.2,–,–,2.6,-9.7%,7.95
CCCCc1ccc2nc(NC(=O)OC)[nH]c2c1,-4.25,–,28.8%,21.5,13.6%,11.1

SMILES,growth inhibition [1] [%],growth inhibition [2] [%],growth inhibition [3],growth inhibition [4] [%],growth inhibition [5],growth inhibition [6] [%]
Cc1nc(O)cc(=O)[nH]1,17.7,–,-6.95%,-15.3,-14.2%,10.1
O=C1NC(=O)/C(=C\c2ccncc2)N1,28.9,–,9.3%,-19.8,-0.3%,-56.5
CSc1cnc2ccccc2n1,5.55,–,13.1%,-0.85,-10.6%,-3.9
C=C(c1ccc(N(C)C)cc1)c1ccc(N(C)C)cc1,-0.95,–,-40.4%,9.5,-3.05%,-5.3
Cc1ccc(S(=O)(=O)NC(=O)NCCSSCCNC(=O)NS(=O)(=O)c2ccc(C)cc2)cc1,10.6,–,-1%,–,12.6%,7.95
Nc1ccc2c(c1)Cc1cc(N)c(N)cc1-2,10.8,–,-18.7%,-3.8,–,5.8
CCN(CC)c1ccc2nc3ccc(N=Nc4ccc(N(C)C)cc4)cc3[n+](-c3ccccc3)c2c1,42.5,–,54.9%,39.5,57.7%,38.9
Cc1ccnc(Nc2nc3ccccc3[nH]2)n1,7.1,–,14.1%,8.6,4.5%,8.85
Cc1cc(=O)n(Nc2ccccc2)c(O)c1C#N,3.45,–,–,5.6,0.3%,3.15
C[n+]1cc2cc3c(cc2c2ccccc21)OCO3,23.5,–,13.1%,26.9,–,–
CCOC(=O)c1ccc(NC(C)=O)o1,-10.3,–,-23.1%,-5.35,-3.35%,11.1
Nc1ncnc(Nc2ccccc2)n1,-6.05,–,15.1%,-5.8,-4.1%,7.1
CC1=CC(=Nc2ccc(N(C)C)cc2)C=C(C)C1=O,-14.5,–,–,20.2,-5.1%,–
COC(=O)c1ccccc1C(=O)c1c(C)cc(C)cc1C,13.8,–,-64%,46.9,34.1%,50.3
C(=C\c1ccncc1)/c1ccncc1,27.9,–,-0.55%,7.8,–,23.6
CCC(=O)C1C(=O)c2ccccc2C1=O,20.9,–,-13.8%,6.1,-17.5%,20.4
C=C(C)[C@@H]1CC[C@]2(CO)CC[C@]3(C)[C@H](CC[C@@H]4[C@@]5(C)CC[C@H](O)C(C)(C)[C@@H]5CC[C@]43C)[C@@H]12,15.6,–,11.8%,-11.7,-18.1%,29.1
CC1CCC(C(C)(C)[N+](C)(C)C)CC1 (configuration not stated),40.2,–,–,47.2,23.9%,–
CN1CCN(C(=S)S)CC1,0.3,–,2.15%,3.5,4.75%,5.15
Cc1ccccc1NC(=O)Oc1ccc(Cl)cc1C(=O)c1ccccc1,-0.15,–,24.4%,21.2,18.7%,11.4
N#C/C(=C\c1ccc2c(c1)OCO2)c1ccccc1,10.4,–,10.2%,1.95,3.15%,24.1
COc1cc(OC)c2cc(C(=O)c3ccc(C#N)cc3)c(=O)oc2c1,17,–,31%,35.1,25.1%,32.2
Nc1ncc([N+](=O)[O-])cn1,1.9,–,-13.8%,5.6,-29%,-9.45
COC1OC(COC(C)=O)C(OC(C)=O)C(OC(C)=O)C1OC(C)=O (configuration not stated),10.7,–,-28.6%,2.05,47.2%,13.2
C=C1C(=O)C2CCN1CC2,1.05,–,–,-18.1,-15.8%,-21.2
CN(C)c1ccc(O)c2c1CC1CC3C(N(C)C)C(=O)C(C(N)=O)=C(O)C3(O)C(=O)C1=C2O (configuration not stated),60.8,–,18.4%,3.6,68.2%,32.9
